# According to PubChem BioAssay AID1159580 (chemical genetic matrix, 2015):
# The campaign covered roughly 5,500 compounds. About 2,000 (36%) were called active. Roughly 18% stayed inconclusive and do not appear here. The list shows a part of the results. A number with no mark means an inactive call. No stated cut-off is given here; in the data, active means normalized growth mostly below about 0.91 (no sharp cut-off); inconclusive means no clear call, values can overlap the other calls; inactive means mostly above about 0.92.
# Experiment: chemical genetic growth profiling, strain panel (AID 1159580);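 further: tested at 20 µM; growth read once vehicle control cultures reached saturation at 30 °C; 1 = growth at the plate median or of vehicle wells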
# Conditions: S. cerevisiae deletion strains, growth OD
# [1] = locus YDL101C, strain DUN1, stronger effect = lower value
# [2] = locus YHR030C, strain SLT2, stronger effect = lower value
# [3] = locus YAL013W, strain DEP1, stronger effect = lower value
# [4] = locus YGR078C, strain PAC10, stronger effect = lower value
# [5] = locus YJR075W, strain HOC1, stronger effect = lower value
# [6] = locus YMR307W, strain GAS1, stronger effect = lower value
# [7] = locus YNL153C, strain GIM3, stronger effect = lower value
smiles,measurement,setting,value
Cc1nc(C(F)(F)F)ccc1C(=O)Sc1nnc(-c2ccc(C(F)(F)F)nc2C)o1,normalized growth,"locus YAR019C, strain CDC15, stronger effect = lower value",0.946
same,normalized growth,"locus YBL105C, strain PKC1, stronger effect = lower value",0.95
same,normalized growth,"locus YBR135W, strain CKS1, stronger effect = lower value",0.954
same,normalized growth,"locus YBR136W, strain MEC1, stronger effect = lower value",0.955
same,normalized growth,"locus YBR160W, strain CDC28, stronger effect = lower value",0.952
same,normalized growth,"locus YDL017W, strain CDC7, stronger effect = lower value",0.951
same,normalized growth,"locus YDL028C, strain MPS1, stronger effect = lower value",0.955
same,normalized growth,[1],0.961
same,normalized growth,"locus YDL108W, strain KIN28, stronger effect = lower value",0.952
same,normalized growth,"locus YDL132W, strain cdc53, stronger effect = lower value",0.956
same,normalized growth,"locus YDL214C, strain PRR2, stronger effect = lower value",0.901
same,normalized growth,"locus YDR052C, strain DBF4, stronger effect = lower value",0.949
same,normalized growth,"locus YDR054C, strain cdc34, stronger effect = lower value",0.939
same,normalized growth,"locus YDR226W, strain ADK1, stronger effect = lower value",0.946
same,normalized growth,"locus YDR477W, strain SNF1, stronger effect = lower value",0.943
same,normalized growth,"locus YER123W, strain YCK3, stronger effect = lower value",0.858
same,normalized growth,"locus YER133W, strain GLC7, stronger effect = lower value",0.936
same,normalized growth,"locus YFL009W, strain cdc4, stronger effect = lower value",0.946
same,normalized growth,"locus YFL029C, strain CAK1, stronger effect = lower value",0.947
same,normalized growth,"locus YFR003C, strain YPI1, stronger effect = lower value",0.952
same,normalized growth,"locus YFR019W, strain FAB1, stronger effect = lower value",0.976
same,normalized growth,"locus YFR028C, strain CDC14, stronger effect = lower value",0.959
same,normalized growth,"locus YGR040W, strain KSS1, stronger effect = lower value",0.956
same,normalized growth,"locus YGR052W, strain FMP48, stronger effect = lower value",0.929
same,normalized growth,"locus YGR092W, strain DBF2, stronger effect = lower value",0.864
same,normalized growth,[2],0.617 (active)
same,normalized growth,"locus YHR079C, strain IRE1, stronger effect = lower value",0.737
same,normalized growth,"locus YHR082C, strain KSP1, stronger effect = lower value",0.962
same,normalized growth,"locus YHR205W, strain SCH9, stronger effect = lower value",0.732
same,normalized growth,"locus YIL147C, strain SLN1, stronger effect = lower value",0.952
same,normalized growth,"locus YJL095W, strain BCK1, stronger effect = lower value",0.861
same,normalized growth,"locus YJL128C, strain PBS2, stronger effect = lower value",0.902
same,normalized growth,"locus YJL157C, strain FAR1, stronger effect = lower value",0.945
same,normalized growth,"locus YJR016C, strain ILV3, stronger effect = lower value",0.952
same,normalized growth,"locus YJR066W, strain TOR1 (second series), stronger effect = lower value",0.716
same,normalized growth,"locus YJR066W, strain TOR1, stronger effect = lower value",0.935
same,normalized growth,"locus YKL048C, strain ELM1, stronger effect = lower value",0.937
same,normalized growth,"locus YKL067W, strain YNK1, stronger effect = lower value",0.893
same,normalized growth,"locus YKL101W, strain HSL1, stronger effect = lower value",0.886
same,normalized growth,"locus YKL193C, strain SDS22, stronger effect = lower value",0.949
same,normalized growth,"locus YKL203C, strain TOR2, stronger effect = lower value",0.989
same,normalized growth,"locus YLR113W, strain HOG1, stronger effect = lower value",0.515 (active)
same,normalized growth,"locus YLR133W, strain CKI1, stronger effect = lower value",0.924
same,normalized growth,"locus YLR403W, strain SFP1, stronger effect = lower value",0.945
same,normalized growth,"locus YML070W, strain DAK1, stronger effect = lower value",0.89
same,normalized growth,"locus YMR001C, strain CDC5, stronger effect = lower value",0.953
same,normalized growth,"locus YMR205C, strain PFK2 (second series), stronger effect = lower value",0.918
same,normalized growth,"locus YMR277W, strain FCP1, stronger effect = lower value",0.951
same,normalized growth,"locus YNL006W, strain LST8, stronger effect = lower value",0.959
same,normalized growth,"locus YNL020C, strain ARK1, stronger effect = lower value",0.889
same,normalized growth,"locus YNL161W, strain CBK1, stronger effect = lower value",0.936
same,normalized growth,"locus YNL183C, strain NPR1, stronger effect = lower value",0.905
same,normalized growth,"locus YNL207W, strain RIO2, stronger effect = lower value",0.942
same,normalized growth,"locus YNL222W, strain SSU72, stronger effect = lower value",0.954
same,normalized growth,"locus YNL307C, strain MCK1 (second series), stronger effect = lower value",0.868
same,normalized growth,"locus YOL078W, strain AVO1, stronger effect = lower value",0.949
same,normalized growth,"locus YOL136C, strain PFK27, stronger effect = lower value",0.876
same,normalized growth,"locus YOR061W, strain CKA2, stronger effect = lower value",0.887
same,normalized growth,"locus YOR119C, strain RIO1, stronger effect = lower value",1.02
same,normalized growth,"locus YOR231W, strain MKK1, stronger effect = lower value",0.802
same,normalized growth,"locus YOR329C, strain SCD5, stronger effect = lower value",0.953
same,normalized growth,"locus YPL031C, strain PHO85, stronger effect = lower value",0.94
same,normalized growth,"locus YPL153C, strain RAD53, stronger effect = lower value",0.963
same,normalized growth,"locus YPL204W, strain HRR25, stronger effect = lower value",0.934
same,normalized growth,"locus YPL209C, strain IPL1, stronger effect = lower value",0.95
same,normalized growth,"locus YPL256C, strain CLN2, stronger effect = lower value",0.605 (active)
same,normalized growth,"locus YPR025C, strain CCL1, stronger effect = lower value",0.949
same,normalized growth,"locus YPR106W, strain ISR1, stronger effect = lower value",0.951
same,normalized growth,"locus YPR111W, strain DBF20, stronger effect = lower value",0.919
same,normalized growth,"strain NNK1, stronger effect = lower value",0.928
same,normalized growth,"strain TSCII, stronger effect = lower value",0.943
CCOC(=O)CC1=Nn2c(nnc2-c2cc(Cl)cc(Cl)c2)SC1,normalized growth,[3],0.97
same,normalized growth,"locus YBR229C, strain ROT2, stronger effect = lower value",0.905 (active)
same,normalized growth,[1],0.914
same,normalized growth,"locus YDL134C, strain PPH21, stronger effect = lower value",0.996
same,normalized growth,"locus YDR150W, strain NUM1, stronger effect = lower value",0.857
same,normalized growth,"locus YEL061C, strain CIN8, stronger effect = lower value",0.934
same,normalized growth,[4],0.97
same,normalized growth,"locus YGR229C, strain SMI1, stronger effect = lower value",0.979
same,normalized growth,[2],0.538 (active)
same,normalized growth,"locus YHR087W, strain rtc3, stronger effect = lower value",0.927
same,normalized growth,"locus YJL187C, strain SWE1, stronger effect = lower value",0.913 (active)
same,normalized growth,"locus YJR043C, strain POL32, stronger effect = lower value",0.989
same,normalized growth,[5],0.811 (active)
same,normalized growth,"locus YLR039C, strain RIC1, stronger effect = lower value",0.91
same,normalized growth,"locus YLR058C, strain SHM2 (second series), stronger effect = lower value",0.971
same,normalized growth,"locus YLR085C, strain ARP6, stronger effect = lower value",0.808
same,normalized growth,"locus YLR262C, strain YPT6, stronger effect = lower value",0.982
same,normalized growth,"locus YML094W, strain GIM5, stronger effect = lower value",0.823 (active)
same,normalized growth,"locus YMR219W, strain ESC1, stronger effect = lower value",0.955
same,normalized growth,"locus YMR263W, strain SAP30, stronger effect = lower value",0.965
same,normalized growth,[6],0.806
same,normalized growth,[7],0.95
same,normalized growth,"locus YNL298W, strain CLA4 (second series), stronger effect = lower value",0.823 (active)
same,normalized growth,"locus YNL322C, strain KRE1, stronger effect = lower value",0.977
same,normalized growth,"locus YNR030W, strain Alg12, stronger effect = lower value",0.914
same,normalized growth,"locus YPL055C, strain LGE1, stronger effect = lower value",0.864
same,normalized growth,"locus YPL241C, strain CIN2, stronger effect = lower value",1.01
same,normalized growth,"locus YPR135W, strain CTF4, stronger effect = lower value",0.714
C=CCN1CC[C@]23CCCCC2[C@H]1Cc1ccc(O)cc13 (some centres not stated),normalized growth,[3],1.02
same,normalized growth,"locus YAL040C, strain CLN3, stronger effect = lower value",1.01
same,normalized growth,"locus YCL061C, strain MRC1 (second series), stronger effect = lower value",1.01
same,normalized growth,"locus YDR363W, strain ESC2, stronger effect = lower value",1.02
same,normalized growth,"locus YER002W, strain NOP16, stronger effect = lower value",1
same,normalized growth,[4],0.995
same,normalized growth,[5],0.999
same,normalized growth,[6],1.01
same,normalized growth,[7],1.02
same,normalized growth,"locus YNL175C, strain NOP13, stronger effect = lower value",1.01
same,normalized growth,"locus YNL197C, strain WHI3, stronger effect = lower value",0.997
same,normalized growth,"locus YNL224C, strain SQS1, stronger effect = lower value",0.988
same,normalized growth,"locus YOR083W, strain WHI5 (second series), stronger effect = lower value",1.01
